# Results filed as inconclusive are left out. Unmarked numbers belong to inactive results. Active and inactive are the calls of the source. Calls follow the shape of the dose curve; as a rule, active = well fitted activation curve with a large enough effect in the repeat runs; inconclusive = weak or mixed curves; inactive = flat fitted curve, though single readings scatter.
# Assay: Caspase-3/7 induction in HepG2 cells by small molecules, qHTS assay (AID 1346978); also: nearly all actives have a fitted effect of over 15% in size
# Conditions: HepG2 caspase-3/7 activation, Caspase-Glo luminescence, 17 h; series mostly up to 92.4 µM; caspase activation: at the top concentration
# Text: National Center for Advancing Translational Sciences [NCATS] NIH Chemical Genomics Center [NCGC] U.S. Environmental Protection Agency [EPA] National Institutes of Environmental Health Sciences [NIEHS] National Toxicology Program [NTP] Assay overview: Apoptosis is a process of programmed cell death and plays a central role in the development of multicellular organisms. It is a highly regulated process and induces cell death by activating caspases, which are the members of cysteine aspartic acid-specific protease (caspase) family. Caspases involved in apoptosis are classified by their mechanism of action as initiator caspases (caspase-2, -8, -9 and -10) and executioner caspases (caspase-3, -6, and -7). Inhibition of apoptosis results in number of cancers, autoimmune diseases, inflammatory diseases and viral infection. To identify small molecule compounds that induce apoptosis, a homogeneous, luminescent Caspase-Glo 3/7 assay was used. Wild type HepG2 cells were used to screen Tox21 libraries for identifying caspase-3/7 activity inducers.
# Assay Protocol Summary: HepG2 cells were dispensed at 2,000 per well in 5uL of culture medium into white solid bottom 1536-well plates (Corning Life Sciences, Corning, NY) using a Multidrop Combi (Thermo Scientific, Waltham, MA) dispenser. The assay plates were incubated at 37 C and 5% CO2 for 5hr, and then 23nL of compounds dissolved in DMSO and positive control were transferred using a Pintool station (Wako, San Diego, CA). The assay plates were incubated at 37C and 5% CO2 for 17hr. For caspase-3/7 activity read, 4uL of Caspase-Glo 3/7 reagent (Promega Corporation, Madison, WI) was added to each well of the assay plates using Flying Reagent Dispenser (FRD, Aurora Discovery, San Diego, CA) and incubated the assay plates at room temperature for 30min. The luminescence signal was quantified using a ViewLux plate reader (Perkin Elmer, Shelton, CT).
# % is scaled to controls: 0 for no effect and ±100 for the full control effect.
Structure (SMILES),Potency,caspase activation
Nc1cc(Cl)cc(C(=O)O)c1Cl,inactive,–
CCCBr,–,0.561%
COc1cc(C[C@@H](C)N)c(OC)cc1Br,–,-0.318%
N#CC1(N=NC2(C#N)CCCCC2)CCCCC1,–,0.561%
CCNC(=O)NC(=O)/C(C#N)=N/OC,–,1.65%
C=CCc1ccc(OC(=O)Cc2ccccc2)c(OC)c1,–,3.06%
O=C(CCl)CCl,inactive,–
C[C@H]1O[C@H](OC2[C@@H](O)[C@@H](O)C(O)[C@H](O)[C@H]2O)[C@@H](N)C[C@@H]1N=C(N)C(=O)O (stereo not given in full),–,0.661%
CCOc1cccc(C2(N3CCN(c4ccccc4)CC3)CCC(C)CC2)c1 (stereo not given),–,-2.31%
CCCCNC(=O)OCC#CI,inactive,–
COc1cc(CC#N)cc(OC)c1OC,–,0.962% [at 42.5 µM]
FC(F)OC(F)(F)C(F)Cl (stereo not given),–,0.268%
CC(Oc1cc(Cl)c(Cl)cc1Cl)C(=O)O (stereo not given),–,0.155%
CCCSP(=S)(OCC)Oc1ccc(SC)cc1 (stereo not given),–,0.133%
Clc1ccc(Cl)c(Cl)c1,inactive,–
CCOP(=O)(O)C(N)=O,–,0.324%
C1CS1,–,0.11%
CCOP(=S)(OCC)SCSc1cc(Cl)ccc1Cl,–,-1.67%
CCCCCl,–,0.354%
CCOC(=O)c1cncn1C(C)c1ccccc1 (stereo not given),–,0.33% [at 42.5 µM]

Structure (SMILES),Potency,caspase activation
C=CCc1ccccc1O,–,-0.819%
CCC(=O)O[C@@H]1C=C2CCC3C(CCC4(C)C3CC[C@@H]4OC(=O)CC)C2CC1 (stereo not given in full),–,0.336% [at 42.5 µM]
CCSCc1ccccc1OC(=O)NC,–,-0.267%
O=C=NC1CCCCC1,–,-1.07%
NC(=S)c1c(Cl)cccc1Cl,–,-1.6%
C=CC(=O)OCC,–,1.95%
C=C(Cl)Cl,–,0.105%
O=C(NCNC(=O)NC1C(=O)NC(=O)N1CO)NC1C(=O)NC(=O)N1CO (stereo not given),–,-0.745%
Cc1ccc(N)c(C)c1,inactive,–
CC(C)c1ccc(NC(=O)N(C)C)cc1,–,-0.744%
Cc1nnc(-c2ccccc2)c(=O)n1N,–,-1.75%
CC(C)CCCCCCCOC(=O)c1ccccc1C(=O)OCCCCCCCC(C)C,–,0.538%
C[N+]1(CCC(C(N)=O)(c2ccccc2)c2ccccc2)CCCCC1,–,0.634% [at 42.5 µM]
CC(Cc1ccccc1)NCc1ccccc1Cl (stereo not given),–,1.88% [at 42.5 µM]
COP(=O)(OC)OC(Br)C(Cl)(Cl)Br (stereo not given),inactive,–
CCCC[P+](CC)(CCCC)CCCC (tested in a mixture with another compound),–,1.68%
c1ccc2c(c1)-c1cccc3cccc-2c13,inactive,–
Clc1ccccc1,–,-5.88%
Oc1cccc(Cl)c1,–,-1.49%
C[N+]1(CCF)[C@@H]2CC[C@H]1CC(OC(=O)C(O)(c1ccccc1)c1ccccc1)C2 (stereo not given in full),–,-0.467% [at 42.5 µM]

# From PubChem BioAssay (Tox21)
